These results are taken from PubChem BioAssay.

Values joined by “and” are separate entries in the source; they are usually repeats but may differ in a detail not shown here. Identical values can stand only once. Active and inactive are the calls of the source. Rule as the data show it, unless noted: active = parasite load remaining mostly below about 12% (no sharp cut-off); inactive = mostly above about 10%.

A short description of experiment [1]: liver-stage malaria parasite growth inhibition, primary screen, cell-based, HepG2, luciferase luminescence, HepG2 viability (AID 624349).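 Also: 100% = mean of DMSO negative control wells on the same plate.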 Conditions: P. berghei liver stage in HepG2, luciferase luminescence, concentration not given here; parasite load remaining: stronger effect = lower value; viability: measured here: HepG2 viability without parasites.
A short description of experiment [2]: stimulators of nuclear beta-catenin in C2C12, primary screen, imaging, WNT3A-conditioned medium, mouse C2C12, NPC library (AID 1117326; in the data active = nuclear beta-catenin stimulation mostly above about 4.2%, no sharp cut-off; inactive = mostly below about 10%). Particulars: stronger effect = higher value.
Experiment [3] can be described thus: stimulators of insulin release from INS-1E, primary screen, cell-based, 5 mM glucose, NPC library (AID 1117329;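 active = compound raises insulin release from rat beta cells at 5 mM glucose, no numeric limit stated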). Conditions: rat INS-1E insulin secretion, at 10 µM, stronger effect = higher value.
A short description of experiment [4]: growth inhibition of GSK3B-pretreated HCT116 cells – cell-based, CellTiter-Glo, 0.2 to 20 µM (AID 1117336;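 active = compounds lowering colon cancer cell viability after pretreatment blocking the GSK3B kinase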). Particulars: HCT116 viability after GSK3B inhibitor, at 20 µM, stronger effect = higher value.
A short description of experiment [5]: inhibition of endothelial tube formation, primary screen, imaging, VEGF stimulated, CD31 staining, tube area, NPC library (AID 1117340;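 active = compound that reduces growth-factor-driven endothelial tube area in a mixed cell culture, no cutoff stated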). Conditions: VEGF-stimulated ADSC/ECFC co-culture, at 10 µM, stronger effect = higher value.
The nature of experiment [6]: glucagon-like peptide 1 release enhancers, primary assay, NCI-H716 cell line, NPC library (AID 1117341;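 active = compound raises GLP1 secretion from the human gut endocrine cells, with no numeric limit stated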). Particulars: NCI-H716 cells, at 10 µM, stronger effect = higher value.
Experiment [7] is described as follows: HCT116 colon cancer cell growth inhibition, primary screen, CellTiter-Glo luminescence, NPC library (AID 1117342;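 active = compounds that lower survival of HCT116 colon cancer cells in the luminescence readout, no numeric limit stated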). Conditions: at 20 µM (top of the series). (In ATP-based viability assays light output follows the ATP content of the culture.)
Experiment [8] in a line: CellTiter-Glo luminescent readout of SW480 viability loss, NPC library primary (AID 1117343;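 active = compounds that lower viability of the colon cancer cells in the luminescence readout, with no numeric limit stated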). Conditions: CellTiter-Glo luminescence; at 20 µM (top of the series).
A short description of experiment [9]: decreased DLD-1 cellular survival, CellTiter-Glo luminescent readout, NPC compound collection, primary HTS (AID 1117346;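 active = compounds that lower survival of DLD-1 colon cancer cells in the luminescence readout, no cutoff given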). Particulars: DLD-1 viability, CellTiter-Glo luminescence; at 20 µM (top of the series).
The target of experiment [10] is 6-phosphogluconate dehydrogenase, decarboxylating (Homo sapiens) (UniProt P52209). As to the kind of experiment: 6PGD enzyme inhibitors, primary screen, biochemical, human, recombinant enzyme, NADPH absorbance (AID 1159550;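 active = at least 20% inhibition of 6-phosphogluconate dehydrogenase activity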). Particulars: recombinant 6PGD, NADPH absorbance 341 nm; at 10 µM; stronger effect = higher value.
Chain of 6-phosphogluconate dehydrogenase, decarboxylating (Homo sapiens) (P52209 whole entry, looked up): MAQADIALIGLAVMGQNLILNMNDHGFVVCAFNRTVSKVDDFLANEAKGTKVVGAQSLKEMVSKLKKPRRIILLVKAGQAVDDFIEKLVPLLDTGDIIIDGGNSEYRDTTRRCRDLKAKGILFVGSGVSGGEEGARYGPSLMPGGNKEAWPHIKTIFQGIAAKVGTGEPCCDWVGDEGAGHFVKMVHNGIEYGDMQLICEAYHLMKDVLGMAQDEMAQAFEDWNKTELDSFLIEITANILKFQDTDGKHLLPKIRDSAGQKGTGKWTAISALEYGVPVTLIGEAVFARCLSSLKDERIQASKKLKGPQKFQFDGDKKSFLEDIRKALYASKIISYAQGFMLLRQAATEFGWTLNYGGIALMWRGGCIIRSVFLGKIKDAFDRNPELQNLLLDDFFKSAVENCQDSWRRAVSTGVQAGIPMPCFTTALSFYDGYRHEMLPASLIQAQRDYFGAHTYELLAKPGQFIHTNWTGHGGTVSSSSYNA

For the compound `CCCCCC(C)N` (centres undefined), the parasite load remaining in experiment [1] was 115% (inactive) and 42.4% (inactive). Moreover, in [1], the viability (usually a read-out of living cells in per cent, often relative to untreated cells) is 77.1% and 86.1%. In addition, the nuclear beta-catenin stimulation was 1.8% (inactive) in experiment [2] (at 10 µM) and 3.7% in experiment [2] (stimulation, at 2 µM). Moreover, the insulin secretion stimulation in [3] is 3.3% (inactive). In addition, in [4], the viability decrease is 11.8% (inactive). Moreover, in experiment [5], the tube area decrease was 4.3% (inactive). In experiment [6], the GLP1 secretion stimulation was 0% (inactive). For the same compound, the inhibition of viability in experiment [7] is -3.73% (inactive). Besides, the viability decrease (inhibition) in experiment [8] is -37.6% (inactive); in [9] it was 1.5% (inactive). The inhibition (commonly the relative decrease from the control value, in per cent) in [10] was -7.17% (inactive).
Turning to `O=c1[nH]c(=O)n([C@H]2C[C@H](O)[C@@H](CO)O2)cc1F`, the parasite load remaining in experiment [1] was 13.4% (inactive). For the same compound, the viability in experiment [1] stood at 75%. The nuclear beta-catenin stimulation in [2] (at 10 µM) is 21% (inactive); in experiment [2] (stimulation, at 2 µM) it was 21.6%. The insulin secretion stimulation in experiment [3] is -1.2% (inactive). The viability decrease in experiment [4] was 94.2% (active). In experiment [5], the tube area decrease was 87.8% (active). Moreover, in experiment [6], the GLP1 secretion stimulation was 2.8% (inactive). For the same compound, the inhibition of viability in [7] is 102% (active). Also, the viability decrease (inhibition) in experiment [8] is 93.2% (active); in experiment [9], 69.5% (active). For the same compound, in experiment [10], the inhibition is -7.05% (inactive).
Take `Oc1c(I)cc(I)c2cccnc12`: the parasite load remaining in experiment [1] was 92.2% (inactive) and 20.2% (inactive). The viability in experiment [1] was 77.1% and 92.8%. The nuclear beta-catenin stimulation in experiment [2] (at 10 µM) is 0.7% (inactive); in experiment [2] (stimulation, at 2 µM), 1%. The insulin secretion stimulation in experiment [3] is 0.55% (inactive). Further, the viability decrease in [4] is 102% (active). The tube area decrease in experiment [5] is 108% (active). The GLP1 secretion stimulation in experiment [6] was -3.1% (inactive). In experiment [7], the inhibition of viability is 89.9% (active). Further, the viability decrease (inhibition) in [8] was 147% (active); in experiment [9] it was 96.2% (active). The inhibition in [10] is -4.02% (inactive).
Take `CC(=O)NO`: the parasite load remaining in experiment [1] is 102% (inactive) and 55.8% (inactive). The viability in experiment [1] is 71.8% and 93.7%. Also, the nuclear beta-catenin stimulation is 0% (inactive) in [2] (at 10 µM) and 0.9% in experiment [2] (stimulation, at 2 µM). Moreover, the insulin secretion stimulation in experiment [3] was 5.1% (inactive). Besides, the viability decrease in experiment [4] is 30.9% (inactive). Besides, in [5], the tube area decrease was 11.1% (inactive). Further, in experiment [6], the GLP1 secretion stimulation is 10.8% (active). Besides, the inhibition of viability in experiment [7] is 10.6% (inactive). The viability decrease (inhibition) in [8] was 69.2% (active); in [9], 56% (active). Moreover, in experiment [10], the inhibition is -9.51% (inactive).
Consider `C[C@]12CC[C@@H]3c4ccc(O)cc4CC[C@H]3[C@@H]1C[C@@H](O)[C@@H]2O`, for which the parasite load remaining in experiment [1] was 68.5% (inactive) and 32.3% (inactive). Besides, the viability in experiment [1] is 70% and 67.5%. In addition, the nuclear beta-catenin stimulation is 4.3% (inactive) in experiment [2] (at 10 µM) and 3% in experiment [2] (stimulation, at 2 µM). In addition, the insulin secretion stimulation in experiment [3] was 2% (inactive). Besides, the viability decrease in [4] is 11.1% (inactive). The tube area decrease in experiment [5] was -3.9% (inactive). Also, the GLP1 secretion stimulation in experiment [6] was 12.5% (inactive). For the same compound, the inhibition of viability in experiment [7] was 4.67% (inactive). The viability decrease (inhibition) was 25.1% (inactive) in experiment [8] and -13.7% (inactive) in experiment [9]. Also, in [10], the inhibition was -14.5% (inactive).
For the compound `CCCCC1C(=O)N(c2ccccc2)N(c2ccc(O)cc2)C1=O` (centres undefined), in experiment [1], the parasite load remaining is 75.4% (inactive) and 73.9% (inactive) and 45.8% (inactive). Further, the viability in [1] was 80.4% and 71.7% and 90.8%. The nuclear beta-catenin stimulation was 66.2% (active) in experiment [2] (at 10 µM) and 2.3% in experiment [2] (stimulation, at 2 µM). For the same compound, in experiment [3], the insulin secretion stimulation is -0.2% (inactive). Also, the viability decrease in experiment [4] was 6.7% (inactive). For the same compound, in experiment [5], the tube area decrease was 50.3% (active). The GLP1 secretion stimulation in [6] is 12.4% (inactive). In [7], the inhibition of viability was 57.7% (active). In addition, the viability decrease (inhibition) in experiment [8] was 124% (active); in experiment [9], 101% (active). In addition, the inhibition in [10] was -5.96% (inactive).
On to `CC1(C)O[C@@H]2C[C@H]3[C@@H]4C[C@H](F)C5=CC(=O)CC[C@]5(C)[C@H]4[C@@H](O)C[C@]3(C)[C@]2(C(=O)CO)O1`, for which, in experiment [1], the parasite load remaining is 156% (inactive). For the same compound, the viability in [1] is 105%. Moreover, the nuclear beta-catenin stimulation is -1.9% (inactive) in experiment [2] (at 10 µM) and 4% in [2] (stimulation, at 2 µM). For the same compound, the insulin secretion stimulation in experiment [3] is 6.1% (inactive). Besides, the viability decrease in experiment [4] is 0.8% (inactive). For the same compound, the tube area decrease in experiment [5] was -40.9% (inactive). For the same compound, the GLP1 secretion stimulation in experiment [6] is 1.2% (inactive). Besides, the inhibition of viability in [7] was 0.1% (inactive). Besides, the viability decrease (inhibition) in experiment [8] was -2.1% (inactive); in experiment [9], -16.6% (inactive). In experiment [10], the inhibition is 8.44% (inactive).
Consider `CC(C)(Oc1ccc(Cl)cc1)C(=O)O`, for which, in experiment [1], the parasite load remaining was 91.8% (inactive) and 94% (inactive). Besides, in experiment [1], the viability was 98.7% and 75.8%. Moreover, the nuclear beta-catenin stimulation in [2] (at 10 µM) is 1.8% (inactive); in experiment [2] (stimulation, at 2 µM), 2.1%. Besides, in experiment [3], the insulin secretion stimulation is -2.3% (inactive). Also, the viability decrease in experiment [4] is -12.6% (inactive). The tube area decrease in experiment [5] is -2.8% (inactive). Besides, the GLP1 secretion stimulation in [6] was 4.6% (inactive). In [7], the inhibition of viability was 13.2% (inactive). The figures for the viability decrease (inhibition) in experiment [8] and in experiment [9] were 12.2% (inactive) and -5.25% (inactive), respectively. Also, the inhibition in experiment [10] is -17.2% (inactive).
With `NC(=O)c1ccccc1O`, in [1], the parasite load remaining is 47.6% (inactive) and 47.5% (inactive). Also, in [1], the viability was 78.6% and 92.9%. Also, the nuclear beta-catenin stimulation in [2] (at 10 µM) is 0.9% (inactive); in [2] (stimulation, at 2 µM) it was 0.5%. In addition, the insulin secretion stimulation in experiment [3] is -0.8% (inactive). Further, the viability decrease in experiment [4] was 5.6% (inactive). In addition, the tube area decrease in [5] is -13.1% (inactive). For the same compound, in [6], the GLP1 secretion stimulation is 0.3% (inactive). Further, the inhibition of viability in experiment [7] was 10.6% (inactive). Also, the viability decrease (inhibition) in [8] was 27.7% (inactive); in [9] it was 0.25% (inactive). In addition, in [10], the inhibition is -8.81% (inactive).
Regarding `O=C1c2c(O)cccc2Cc2cccc(O)c21`, in experiment [1], the parasite load remaining is 94% (inactive) and 68.1% (inactive). The viability in experiment [1] is 73% and 78.8%. The nuclear beta-catenin stimulation in experiment [2] (at 10 µM) was -3.3% (inactive); in experiment [2] (stimulation, at 2 µM), -2%. Also, the insulin secretion stimulation in experiment [3] is 0.8% (inactive). Also, the viability decrease in experiment [4] was 38.5% (inactive). The tube area decrease in experiment [5] was 108% (active). Moreover, the GLP1 secretion stimulation in experiment [6] was -2.2% (inactive). In experiment [7], the inhibition of viability is 30.9% (inactive). Besides, the results for the viability decrease (inhibition) in [8] and in experiment [9] were 61.6% (active) and 53.6% (active), respectively. For the same compound, in experiment [10], the inhibition is -1.39% (inactive).
With `CC(C(=O)O)c1ccc(C(=O)c2cccs2)cc1` (centres undefined), the parasite load remaining in experiment [1] is 81.3% (inactive) and 117% (inactive) and 42.2% (inactive). In addition, the viability in experiment [1] was 105% and 68.4% and 94.1%. The nuclear beta-catenin stimulation in experiment [2] (at 10 µM) is -2.4% (inactive); in experiment [2] (stimulation, at 2 µM) it was -0.7%. In addition, in [3], the insulin secretion stimulation is 1.8% (inactive). Besides, the viability decrease in [4] was -5.4% (inactive). In experiment [5], the tube area decrease was -3.5% (inactive). In experiment [6], the GLP1 secretion stimulation is -3.9% (inactive). Moreover, the inhibition of viability in [7] is 0.8% (inactive). For the same compound, the figures for the viability decrease (inhibition) in experiment [8] and in experiment [9] were -1.2% (inactive) and 0% (inactive), respectively. In addition, the inhibition in [10] was -2.86% (inactive).
Take `Oc1cccc(O)c1`: the parasite load remaining in experiment [1] is 91.2% (inactive) and 38.4% (inactive). Besides, in [1], the viability was 77.8% and 101%. For the same compound, the nuclear beta-catenin stimulation was -0.3% (inactive) in [2] (at 10 µM) and 0.3% in experiment [2] (stimulation, at 2 µM). In experiment [3], the insulin secretion stimulation was -1.9% (inactive). Besides, the viability decrease in experiment [4] was -0.8% (inactive). Further, the tube area decrease in experiment [5] is 21% (inactive). The GLP1 secretion stimulation in experiment [6] is -2.3% (inactive). The inhibition of viability in experiment [7] was 8% (inactive). Further, the viability decrease (inhibition) in [8] was 78.9% (active); in experiment [9] it was 2.6% (inactive). Also, the inhibition in [10] is -5.12% (inactive).
